Data as given in PubChem BioAssay (NCI).
About 79,000 compounds went through this panel and 15% of them were active in at least one assay; those are over-represented in the sample as a whole. Active and inactive are the calls of the source. No stated cut-off is given here; in the data, active means growth inhibition above about 70%; inactive means the rest.

What was measured:
[1] = NCI Yeast Anticancer Drug Screen. Data for the rad52 strain (AID 147);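 further: 0% = growth of vehicle-treated control cultures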; details: S. cerevisiae rad52 mutant growth inhibition, stronger effect = higher value
Procedure, shortened: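 Growth of repair-deficient yeast cells was compared between compound-treated and vehicle-treated cultures to give percent inhibition.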

[2] = NCI Yeast Anticancer Drug Screen. Data for the wt1 strain (AID 149);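 further: 0% = growth of vehicle-treated wt1 cultures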; details: S. cerevisiae wt1 strain (SPY 50644) growth inhibition, stronger effect = higher value
Procedure, shortened: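 Compounds are added to wt1 yeast cultures. Growth is then measured. Inhibition is expressed relative to vehicle-treated controls.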

[3] = NCI Yeast Anticancer Drug Screen. Data for the rad50EPP+ strain (AID 151);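 further: 0% = growth of vehicle-treated control cultures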; details: S. cerevisiae rad50 mutant strain, stronger effect = higher value
Procedure, shortened: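 Measured: growth inhibition of rad50EPP+ yeast. Reference: vehicle-treated controls. Screen uses strains with defined genetic alterations in DNA damage repair or cell cycle control.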

[4] = NCI Yeast Anticancer Drug Screen. Data for the mgt1 strain (AID 153); details: S. cerevisiae mgt1 mutant growth inhibition, stronger effect = higher value
Procedure, shortened: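 Compounds were applied to mgt1 mutant yeast, and growth was then compared against vehicle-treated control cultures to give percent inhibition.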

[5] = NCI Yeast Anticancer Drug Screen. Data for the rad50 strain (AID 155);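 further: 0% = growth of vehicle-only cultures of the same strain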; details: S. cerevisiae rad50 strain growth inhibition, stronger effect = higher value
Procedure, shortened: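 Inhibition values express reduced yeast growth in compound-treated cultures relative to vehicle-treated controls.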

[6] = NCI Yeast Anticancer Drug Screen. Data for the mec2-1 strain (AID 157); details: S. cerevisiae mec2-1 strain, stronger effect = higher value
Procedure, shortened: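 Compounds were applied to mec2-1 yeast cells. Their growth was then compared with that of vehicle-treated cultures to give growth inhibition.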

[7] = NCI Yeast Anticancer Drug Screen. Data for the rad14 strain (AID 159);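 further: 0% = growth of vehicle-treated control cultures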; details: S. cerevisiae rad14 strain growth inhibition, stronger effect = higher value
Procedure, shortened: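 A mutant yeast strain defective in DNA damage repair is treated with compound; inhibition of its growth is scored against untreated, vehicle-exposed cultures.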

[8] = NCI Yeast Anticancer Drug Screen. Data for the sgs1 mgt1 strain (AID 161);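 further: 0% = growth of cultures given vehicle only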; details: S. cerevisiae sgs1 mgt1 strain, stronger effect = higher value
Procedure, shortened: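 Percent growth inhibition was derived by comparing compound-exposed mutant yeast with vehicle-exposed cultures. The strain carries alterations in DNA damage repair.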

[9] = NCI Yeast Anticancer Drug Screen. Data for the CLN2oe strain (AID 163);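 further: 0% = growth of vehicle-only control cultures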; details: S. cerevisiae CLN2oe strain, stronger effect = higher value
Procedure, shortened: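 Cells of an engineered yeast line with disturbed cell-cycle regulation are treated with compound. Inhibition of growth is then calculated relative to the vehicle-treated reference.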

[10] = NCI Yeast Anticancer Drug Screen. Data for the cln2 rad14 strain (AID 165);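 further: 0% = growth equal to vehicle treated cultures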; details: S. cerevisiae cln2 rad14 strain, stronger effect = higher value
Procedure, shortened: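 Strain: cln2 rad14 yeast, altered in cell cycle control and DNA damage repair. Read-out: growth inhibition vs vehicle.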

[11] = NCI Yeast Anticancer Drug Screen. Data for the bub3 strain (AID 167); details: S. cerevisiae bub3 mutant strain, stronger effect = higher value
Procedure, shortened: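 Steps: expose the mutant yeast strain to compound; grow alongside vehicle-treated cultures; measure growth; express inhibition against the vehicle cultures.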

[12] = NCI Yeast Anticancer Drug Screen. Data for the wt2 strain (AID 169);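 further: 0% = growth of vehicle-treated yeast cultures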; details: S. cerevisiae wt2 strain growth inhibition, stronger effect = higher value
Procedure, shortened: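 Growth of compound-treated yeast is measured and expressed as inhibition relative to vehicle-only controls.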

[13] = NCI Yeast Anticancer Drug Screen. Data for the mlh1 strain (AID 171);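 further: 0% = growth of vehicle-treated control cultures of the same strain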; details: S. cerevisiae mlh1 strain growth inhibition, stronger effect = higher value
Procedure, shortened: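 Test agents were incubated with yeast bearing a defined DNA damage repair or cell cycle control alteration; values are growth inhibition normalised to vehicle-treated cultures.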

[14] = NCI Yeast Anticancer Drug Screen. Data for the sgs1 strain (AID 173);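 further: 0% = growth of vehicle-only control cultures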; details: S. cerevisiae sgs1 mutant, stronger effect = higher value
Procedure, shortened: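 Strain with an altered DNA repair or cell cycle pathway exposed to compound. Growth then measured. Value = inhibition versus vehicle control.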

[15] = NCI Yeast Anticancer Drug Screen. Data for the mlh1 rad18 strain (AID 175); details: S. cerevisiae mlh1 rad18 strain growth inhibition, stronger effect = higher value
Procedure, shortened: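 A repair-deficient yeast strain is exposed to test compound, and growth is scored relative to vehicle-treated controls.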

[16] = NCI Yeast Anticancer Drug Screen. Data for the rad18 strain (AID 177); details: S. cerevisiae rad18 mutant growth inhibition, stronger effect = higher value
Procedure, shortened: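 DNA-repair-defective yeast; compound treatment; growth inhibition scored against vehicle.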

[17] = at 5.0 µM (retest, dose inferred, filed as 0.5)
[18] = at 50.0 µM (retest, dose inferred, filed as 5.0)

Measured: growth inhibition

CCOC1Oc2ccccc2-c2nc(N)ncc21 (stereo not drawn)
active: [5]; [18] 75% | [5]; at 50.0 µM 88.3% | [6]; at 50.0 µM 85.4% | [8]; [18] 85% | [15]; [18] 76%
inactive: [1]; at 1.2 µM 7% | [1]; at 3.7 µM 6% | [1]; at 11.0 µM 3% | [1]; at 33.0 µM 3% | [1]; at 100.0 µM -5% | [2]; at 1.2 µM -4% | [2]; at 3.7 µM -1% | [2]; at 11.0 µM 1% | [2]; at 33.0 µM -1% | [2]; at 100.0 µM -14% | [3]; at 1.2 µM 0% | [3]; at 3.7 µM -1% | [3]; at 11.0 µM -5% | [3]; at 33.0 µM -3% | [3]; at 100.0 µM -12% | [4]; at 1.2 µM -2% | [4]; at 3.7 µM 10% | [4]; at 11.0 µM 4% | [4]; at 33.0 µM 9% | [4]; at 100.0 µM 6% | [5]; at 1.2 µM -2% | [5]; at 3.7 µM -13% | [5]; [17] 17% | [5]; at 11.0 µM -5% | [5]; at 33.0 µM 0% | [5]; at 100.0 µM -33% | [6]; at 1.2 µM 13% | [6]; at 3.7 µM 6% | [6]; [17] 3% | [6]; at 11.0 µM -2% | [6]; at 33.0 µM -8% | [6]; [18] 39% | [6]; at 100.0 µM -15% | [7]; at 1.2 µM -3% | [7]; at 3.7 µM -5% | [7]; at 11.0 µM -4% | [7]; at 33.0 µM -1% | [7]; at 100.0 µM -4% | [8]; [17] 10% | [8]; at 50.0 µM -4.55% | [9]; at 1.2 µM 7% | [9]; at 3.7 µM 4% | [9]; at 11.0 µM -14% | [9]; at 33.0 µM -27% | [9]; at 100.0 µM 1% | [10]; [17] 22% | [10]; [18] 37% | [10]; at 50.0 µM -20.9% | [11]; at 1.2 µM 4% | [11]; at 3.7 µM -7% | [11]; [17] 2% | [11]; at 11.0 µM -12% | [11]; at 33.0 µM -5% | [11]; [18] 23% | [11]; at 50.0 µM -16.8% | [11]; at 100.0 µM -9% | [12]; at 1.2 µM -3% | [12]; at 3.7 µM -7% | [12]; at 11.0 µM -7% | [12]; at 33.0 µM -2% | [12]; at 100.0 µM -10% | [13]; at 1.2 µM 11% | [13]; at 3.7 µM 16% | [13]; at 11.0 µM 1% | [13]; at 33.0 µM 4% | [13]; at 100.0 µM -1% | [14]; at 1.2 µM 3% | [14]; at 3.7 µM 11% | [14]; at 11.0 µM 5% | [14]; at 33.0 µM -9% | [14]; at 100.0 µM -9% | [15]; [17] 12% | [15]; at 50.0 µM -21.9% | [16]; at 1.2 µM 4% | [16]; at 3.7 µM 7% | [16]; at 11.0 µM -1% | [16]; at 33.0 µM 3% | [16]; at 100.0 µM -2%
